Assay results taken from PubChem BioAssay (NCI).
Compounds without any hit were thinned out: in the full panel of roughly 79,000, 15% have a hit. A number with no mark means an inactive call. Calls of active or inactive are those of the source. Rule as the data show it: active = growth inhibition above about 70%; inactive = the rest.

What was measured:
[1] = NCI Yeast Anticancer Drug Screen. Data for the rad50 strain (AID 155);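 also: 0% = growth of vehicle-only cultures of the same strain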; details: S. cerevisiae rad50 strain growth inhibition, hits give high values
Summary of the method: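 Vehicle-treated cultures provide the reference for the growth inhibition reported for compound-exposed, repair-deficient yeast.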

[2] = NCI Yeast Anticancer Drug Screen. Data for the mec2-1 strain (AID 157); details: S. cerevisiae mec2-1 strain, hits give high values
Summary of the method: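 Growth inhibition is read against vehicle-treated controls after compound exposure of the mec2-1 yeast strain, which is defective in DNA damage repair or cell cycle control.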

[3] = NCI Yeast Anticancer Drug Screen. Data for the sgs1 mgt1 strain (AID 161);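 also: 0% = growth of cultures given vehicle only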; details: S. cerevisiae sgs1 mgt1 strain, hits give high values
Summary of the method: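 Growth of a repair-deficient yeast mutant was monitored after compound treatment and expressed as inhibition relative to vehicle-treated cultures.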

[4] = NCI Yeast Anticancer Drug Screen. Data for the cln2 rad14 strain (AID 165);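 also: 0% = growth equal to vehicle treated cultures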; details: S. cerevisiae cln2 rad14 strain, hits give high values
Summary of the method: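 Growth inhibition, relative to vehicle-treated controls, is the read-out. The test organism is a yeast strain with defined genetic alterations, cln2 rad14.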

[5] = NCI Yeast Anticancer Drug Screen. Data for the bub3 strain (AID 167); details: S. cerevisiae bub3 mutant strain, hits give high values
Summary of the method: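 Mutant yeast screening strain plus compound; vehicle-treated cultures serve as the 0% inhibition reference.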

[6] = NCI Yeast Anticancer Drug Screen. Data for the mlh1 rad18 strain (AID 175); details: S. cerevisiae mlh1 rad18 strain growth inhibition, hits give high values
Summary of the method: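 Cells of a genetically altered yeast strain, deficient in DNA damage repair, were treated with compound. Their growth was then compared with that of vehicle-treated cultures to give inhibition.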

[7] = at 5.0 µM (retest, dose inferred, filed as 0.5)
[8] = at 50.0 µM (retest, dose inferred, filed as 5.0)

| Compound | growth inhibition [1, 7] | growth inhibition [1, 8] | growth inhibition ([1]; at 50.0 µM) | growth inhibition [2, 7] | growth inhibition [2, 8] | growth inhibition ([2]; at 50.0 µM) | growth inhibition [3, 7] | growth inhibition [3, 8] | growth inhibition ([3]; at 50.0 µM) | growth inhibition [4, 7] | growth inhibition [4, 8] | growth inhibition ([4]; at 50.0 µM) | growth inhibition [5, 7] | growth inhibition [5, 8] | growth inhibition ([5]; at 50.0 µM) | growth inhibition [6, 7] | growth inhibition [6, 8] | growth inhibition ([6]; at 50.0 µM) |
| --- | --- | --- | --- | --- | --- | --- | --- | --- | --- | --- | --- | --- | --- | --- | --- | --- | --- | --- |
| COc1ccc(-n2c(=O)c3[nH]c(=S)[nH]c3n(-c3ccc(OC)cc3)c2=S)cc1 | 21% | 25% | 25.5% | 1% | 16% | 44% | 7% | 23% | -47.7% | 3% | 25% | -1% | -44% | 13% | -41.8% | 14% | 19% | -29.9% |
| Cc1cc2nc(CS)[nH]c2cc1C | -13% | 41% | 66.3% | 4% | 44% | 51.9% | 15% | 70% (active) | 70.8% (active) | 31% | 51% | 43.2% | 26% | 85% (active) | 55.9% | -13% | 61% | 44.2% |
| CN(C)CCC(/C=C/c1ccccc1)=N\Nc1ccc(Cl)cc1Cl | 66% | 87% (active) | 99.5% (active) | 32% | 94% (active) | 99.5% (active) | 47% | 91% (active) | 99.4% (active) | 66% | 88% (active) | 98.7% (active) | 80% (active) | 90% (active) | 98.8% (active) | 78% (active) | 91% (active) | 99.5% (active) |
| O=C1SCCN1/N=C/c1ccc([N+](=O)[O-])o1 | 30% | 85% (active) | 85.8% (active) | 13% | 82% (active) | 65.3% | 34% | 92% (active) | 93.3% (active) | 2% | 68% | 50.7% | 10% | 80% (active) | 64.6% | 51% | 94% (active) | 92% (active) |
| CC(=O)OCC1OC(OC(C)=O)C(On2nnc3c(-c4ccccc4)c(C)nn32)C(OC(C)=O)C1OC(C)=O (configuration not stated) | 0% | 54% | 61.5% | -1% | 71% (active) | 35.8% | 2% | 76% (active) | 47.8% | 1% | 52% | 41.1% | -1% | 59% | 16.1% | -3% | 58% | 36.2% |
| CCCC(=O)NC1=C(Cl)C(=O)c2ccccc2C1=O | 100% (active) | 99% (active) | 91.8% (active) | 100% (active) | 100% (active) | 92.5% (active) | 100% (active) | 100% (active) | 92.5% (active) | 90% (active) | 99% (active) | 91.5% (active) | 100% (active) | 99% (active) | 89.7% (active) | 101% (active) | 99% (active) | 87.5% (active) |
| Nc1nc(N)c2cc(S(=O)c3ccc4ccccc4c3)ccc2n1 (configuration not stated) | 4% | 17% | 24.2% | 29% | 64% | 79.2% (active) | 2% | 9% | 19.5% | -1% | -18% | -42.4% | -21% | -19% | -13.9% | -4% | 3% | 13.5% |
| Cc1ccc(-c2c(C#N)c(-c3ccccc3)n(NS(=O)(=O)c3ccc(C)cc3)c(=O)c2C#N)cc1 | 26% | 73% (active) | 73.5% (active) | 28% | 67% | 79.1% (active) | 35% | 70% (active) | 81% (active) | 52% | 68% | 80.8% (active) | 51% | 70% (active) | 81.7% (active) | 34% | 72% (active) | 77.2% (active) |
| Cc1ccc2c(c1)C1(C)C=C(CN3CCN(C)CC3)C(=O)CC1O2 (configuration not stated) | 16% | 97% (active) | 99.6% (active) | 20% | 99% (active) | 99.7% (active) | 22% | 99% (active) | 99.8% (active) | -4% | 99% (active) | 99.6% (active) | -3% | 99% (active) | 99.7% (active) | 11% | 99% (active) | 99.5% (active) |
| CCCCOc1c(OCCCC)c(=O)c1=O | 78% (active) | 54% | -13.6% | 88% (active) | 79% (active) | -48.5% | 14% | 19% | -31.6% | 37% | 48% | 16.4% | 54% | 54% | -26.6% | 78% (active) | 55% | 40.5% |
| Clc1ccc(-c2cc(-c3cc(-c4ccc(Cl)c(Cl)c4)n[nH]3)[nH]n2)cc1Cl | -2% | 68% | 91% (active) | 6% | 43% | 22.8% | 0% | 67% | 65% | 3% | 60% | 29.7% | -14% | 89% (active) | 22.8% | 19% | 89% (active) | 65% |
| CCOC(=O)c1c(I)[nH]c(I)c1C | -1% | 11% | 30.3% | 0% | 5% | 10.2% | -1% | 14% | 22.2% | -1% | 3% | 10.6% | 4% | 3% | 38.5% | 2% | 9% | 42.3% |
| O=C1c2ccccc2C(c2ccccc2)(c2ccccc2)N1c1ccccc1 | 3% | 79% (active) | 97% (active) | -1% | 80% (active) | 96.5% (active) | 28% | 90% (active) | 95.6% (active) | 18% | 69% | 91.3% (active) | 5% | 81% (active) | 95.7% (active) | 57% | 89% (active) | 95.6% (active) |
| COc1cc(NS(C)(=O)=O)ccc1Nc1c2ccccc2nc2ccccc12 | 67% | 85% (active) | 83.5% (active) | -5% | 57% | 42.5% | 9% | 44% | 37.2% | 15% | 32% | 20.8% | 14% | 24% | 11.1% | 9% | 38% | 32.9% |
| O=C(/C=C\c1cc(Br)ccc1O)/C=C/c1cc(Br)ccc1O | 58% | 90% (active) | 76.8% (active) | 95% (active) | 91% (active) | 75.8% (active) | 80% (active) | 91% (active) | 73.3% (active) | 36% | 88% (active) | 36.4% | 95% (active) | 91% (active) | 89% (active) | 48% | 86% (active) | 75% (active) |
| CCOC(=O)CC(NC(=O)c1[nH]cnc1/N=N/N(C)C)C(=O)OCC (configuration not stated) | -24% | 95% (active) | 89.1% (active) | -8% | 97% (active) | 91.5% (active) | -16% | 95% (active) | 90.6% (active) | -11% | 96% (active) | 91% (active) | -12% | 97% (active) | 91.8% (active) | -24% | 97% (active) | 78% (active) |
| CC(C)C(NC(=O)/C=C\c1ccccc1)C(=O)O (configuration not stated) | -2% | 1% | 88.4% (active) | 1% | -6% | 94.2% (active) | -5% | -7% | 93.5% (active) | 7% | -6% | 95.3% (active) | -3% | -1% | 71.7% (active) | -2% | 4% | 95.2% (active) |
| COc1ccc(C(=O)C(CCC(=O)/C=C/c2ccccc2)S(C)(=O)=O)cc1 (configuration not stated) | 8% | 10% | 9.25% | -12% | 15% | 3.5% | 5% | 13% | 17.2% | 2% | -8% | 39.9% | -7% | 6% | 0.7% | 0% | -5% | 2.4% |
| COC(=O)c1[nH]c(=O)c(C#N)c(C(=O)OC)c1C(=O)c1ccc(Cl)c(Cl)c1 | -19% | 90% (active) | 97% (active) | -18% | 55% | 73% (active) | 23% | 72% (active) | 95.4% (active) | 3% | 61% | 46.1% | -22% | 90% (active) | 79.5% (active) | -12% | 90% (active) | 93.9% (active) |
